The structures appear in SMILES notation. About 83,000 compounds went through this panel and 20% of them were active in at least one assay; those are over-represented in the sample as a whole.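 Interpretation: 100, growth as untreated; towards 0, rising growth inhibition; 0, no net growth; 0 to -100, cell death. Compounds scoring below 10 were considered active.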 The source made the active and inactive calls.

In one test the test system is NCI-H460 lung. As to the kind of experiment: NCI-60 one-dose screen, 48 h (100 = growth as untreated, 0 = no growth, -100 = all killed). Conditions: 10 µM unless noted.
For the compound `O=C(C=P(c1ccccc1)(c1ccccc1)c1ccccc1)CCl`, the growth is -11.9% (active).

On to `CS(=O)(=O)Nc1cc(-c2cc3ncc(C#N)c(Nc4ccc(Oc5ccccc5)c(Cl)c4)c3s2)cnc1Cl`, for which the growth is 21.7% (inactive).

For the compound `O=C(c1ccccc1)N(CCCCl)C(=O)N(CCCCl)C(=O)c1ccccc1`, the growth is 108% (inactive).

For `CCCCn1c(-c2ccc(F)cc2)nc2cc(OC)c(OC)cc2c1=O`, the growth is 112% (inactive).

Consider `Oc1c(-c2cc(C(F)(F)F)[nH]n2)cc(Cl)c(OCc2ccc(Cl)cc2)c1-c1ccc(Cl)c(C(F)(F)F)c1`, for which the growth is 7.68% (active).

Consider `Cc1ccccc1N1C(c2ccccc2)=NNC12C=CC(=O)c1c(O)cccc12` (stereo unspecified), for which the growth was 89.6% (inactive).

Consider `O=C(C(=O)c1cccnc1)c1cccnc1`, for which the growth was 111% (inactive).

Consider `COc1c(B(O)O)cccc1-c1nc2ccc3[nH]ncc3c2c2c1CCCC2`, for which the growth is 8.49% (active).

For `COC(=O)c1cc2oc(/C=N/NC(=O)c3cc4oc(-c5cccc(C(F)(F)F)c5)cc4[nH]3)cc2n1Cc1ccccc1`, the growth is 107% (inactive).

On to `Fc1ccc(-c2nnc(N3CCOCC3)c3ccccc23)cc1`, for which the growth was 103% (inactive).

In the case of `COc1cc(C)c2c(=O)c3c(oc2c1)C(=O)c1c(O)c(OC)cc(O)c1C3=O`, the growth was 1.04% (active).

For the compound `COc1ccc(C2=CC(c3ccc(OC)cc3Br)N3C=CSC3=N2)cc1` (stereo unspecified), the growth was 90.6% (inactive).

For the compound `CC1=C(C(=O)Nc2ccc(F)cc2)C(c2ccc(Cl)cc2)C2=C(CC(C)(C)CC2=O)N1` (stereo unspecified), the growth was 96.4% (inactive).

Turning to `Cc1ccc(NC(=O)c2nc(S(C)=O)oc2-c2ccc(F)cc2)cc1Nc1nccc(-c2cccnc2)n1` (stereo unspecified), the growth was 61.5% (inactive).

Consider `COc1ccc(C(=O)c2c(N)nc3n2CCCC3)cc1OC`, for which the growth was 105% (inactive).

As for `CC1CN(CCCOC(=O)Nc2ccc(Cl)cc2)CCN1C(C)(C)C` (stereo unspecified), the growth is 106% (inactive).

Take `CCN(CC)c1ccc2nc3c4ccccc4c(=O)cc-3n(-c3ccccc3)c2c1`: the growth is -41.5% (active).

On to `C=CCOc1c(Br)cc(Br)cc1Br`, for which the growth is 38.5% (inactive).

As for `Brc1ccccc1Cn1c(-c2cncs2)nc2ccccc21`, the growth was 80.8% (inactive).

Consider `CCN(CC)CCCNc1cccc2c(C)cc(OC)nc12`, for which the growth is 100% (inactive).

With `O=C(NO)c1ccc(NCc2csc3ccccc23)cc1`, the growth was 39.8% (inactive).

As to `CCNS(=O)(=O)c1ccc(C)cc1`, the growth is 101% (inactive).

Turning to `CC(=O)[C@@]1(O)[C@H](C)C[C@H]2[C@@H]3C=C(C)C4=Cc5c(cnn5-c5ccccc5)C[C@]4(C)[C@H]3[C@@H](O)C[C@@]21C`, the growth is -20.5% (active).

Turning to `O=C1OC(c2ccc(-c3ccccc3)cc2)=C/C1=C/c1c(Cl)cccc1Cl`, the growth was 99.4% (inactive).

For `COc1ccc(-c2nc(-c3ccccc3OCc3ccccc3OC)nc(C)c2C(C)=O)cc1`, the growth is 80.6% (inactive).

Regarding `COc1ccc(C2CC(c3cccc(Nc4ccnc5cc(Cl)ccc45)c3)=NN2c2ccccc2)cc1` (stereo unspecified), the growth is 43.7% (inactive).

Take `Cc1cc(C)c2c(NC(=O)Nc3ccc(Cl)c(Cl)c3)n[nH]c2n1`: the growth is 106% (inactive).

Consider `COc1ccc(/C(=C\c2ccc3c(c2)OCO3)C(=O)Nc2nc3ccc(F)cc3s2)cc1OC`, for which the growth is 105% (inactive).

With `Cc1[nH]n(C(=O)c2ccncc2)c(=O)c1N=Nc1ccc(O)c(C(=O)O)c1`, the growth was 114% (inactive).

With `Cc1cc(NC(=O)C2c3ccccc3C(=O)N(CC(C)C)C2c2cccs2)no1` (stereo unspecified), the growth is 69.1% (inactive).

Regarding `CC(C)N=C1CCCC1C(=S)SSC(=S)C1CCCC1=NC(C)C` (stereo unspecified), the growth is 47.5% (inactive).

For `COCCCNCC(=O)Nc1c(C)cccc1C`, the growth is 116% (inactive).

`Clc1ccc(Nc2ncnc3c2sc2ncccc23)cc1`: the growth was 10.3% (inactive).

For `CNC(=O)c1cc(Oc2ccc(NC(=O)c3nc(S(C)(=O)=O)sc3-c3ccc(F)cc3)cc2)ccn1`, the growth is 84.7% (inactive).

Take `O=C(/C=C/c1ccccc1)C(Br)C(Br)c1ccccc1` (stereo unspecified): the growth was 89.8% (inactive).

On to `C#CC[C@@H]1C[C@]2(C)[C@H]3CC[C@@H]4[C@H]5C(C(=C)C)CC[C@]5(C(=O)NCCN(CCN)CCN)CC[C@@]4(C)[C@]3(C)CC[C@H]2C(C)(C)[C@H]1OC(C)=O` (stereo partly specified), for which the growth was 81.8% (inactive).

In the case of `[Ag].[Ag].[NH-]S(=O)(=O)c1ccc(N=Nc2cc(N=Nc3ccc(S([NH-])(=O)=O)cc3)c3c(NC(=O)C(Cl)Cl)cccc3c2OC(=O)C(Cl)Cl)cc1.[c-]1nccs1.[c-]1nccs1`, the growth was 56.7% (inactive).

As for `Oc1ccc(-c2cnc(-c3ccccc3)[nH]2)c(O)c1`, the growth was 110% (inactive).

In a further test the test system is HOP-92 NSCLC. The description is as above. Conditions: 10 µM unless noted.
With `O=C(C=P(c1ccccc1)(c1ccccc1)c1ccccc1)CCl`, the growth was -51.7% (active).

In the case of `CS(=O)(=O)Nc1cc(-c2cc3ncc(C#N)c(Nc4ccc(Oc5ccccc5)c(Cl)c4)c3s2)cnc1Cl`, the growth is 45.6% (inactive).

Regarding `O=C(c1ccccc1)N(CCCCl)C(=O)N(CCCCl)C(=O)c1ccccc1`, the growth was 70.1% (inactive).

Regarding `CCCCn1c(-c2ccc(F)cc2)nc2cc(OC)c(OC)cc2c1=O`, the growth is 66.1% (inactive).

In the case of `Oc1c(-c2cc(C(F)(F)F)[nH]n2)cc(Cl)c(OCc2ccc(Cl)cc2)c1-c1ccc(Cl)c(C(F)(F)F)c1`, the growth is -12.1% (active).

As to `Cc1ccccc1N1C(c2ccccc2)=NNC12C=CC(=O)c1c(O)cccc12` (stereo unspecified), the growth is 137% (inactive).

`O=C(C(=O)c1cccnc1)c1cccnc1`: the growth was 103% (inactive).

On to `COc1c(B(O)O)cccc1-c1nc2ccc3[nH]ncc3c2c2c1CCCC2`, for which the growth was 32.8% (inactive).

`COC(=O)c1cc2oc(/C=N/NC(=O)c3cc4oc(-c5cccc(C(F)(F)F)c5)cc4[nH]3)cc2n1Cc1ccccc1`: the growth is 78.1% (inactive).

With `Fc1ccc(-c2nnc(N3CCOCC3)c3ccccc23)cc1`, the growth is 103% (inactive).

As for `COc1cc(C)c2c(=O)c3c(oc2c1)C(=O)c1c(O)c(OC)cc(O)c1C3=O`, the growth was -32% (active).

On to `COc1ccc(C2=CC(c3ccc(OC)cc3Br)N3C=CSC3=N2)cc1` (stereo unspecified), for which the growth is 77.4% (inactive).

On to `CC1=C(C(=O)Nc2ccc(F)cc2)C(c2ccc(Cl)cc2)C2=C(CC(C)(C)CC2=O)N1` (stereo unspecified), for which the growth was 62% (inactive).

Regarding `Cc1ccc(NC(=O)c2nc(S(C)=O)oc2-c2ccc(F)cc2)cc1Nc1nccc(-c2cccnc2)n1` (stereo unspecified), the growth was 96.2% (inactive).

As for `COc1ccc(C(=O)c2c(N)nc3n2CCCC3)cc1OC`, the growth was 118% (inactive).

Turning to `CC1CN(CCCOC(=O)Nc2ccc(Cl)cc2)CCN1C(C)(C)C` (stereo unspecified), the growth is 133% (inactive).

Consider `CCN(CC)c1ccc2nc3c4ccccc4c(=O)cc-3n(-c3ccccc3)c2c1`, for which the growth was -7.83% (active).

With `C=CCOc1c(Br)cc(Br)cc1Br`, the growth is 90.6% (inactive).

As to `Brc1ccccc1Cn1c(-c2cncs2)nc2ccccc21`, the growth was 0.748% (active).

As for `CCN(CC)CCCNc1cccc2c(C)cc(OC)nc12`, the growth is 58.4% (inactive).

With `O=C(NO)c1ccc(NCc2csc3ccccc23)cc1`, the growth was 71.7% (inactive).

For the compound `CCNS(=O)(=O)c1ccc(C)cc1`, the growth was 69.7% (inactive).

Turning to `CC(=O)[C@@]1(O)[C@H](C)C[C@H]2[C@@H]3C=C(C)C4=Cc5c(cnn5-c5ccccc5)C[C@]4(C)[C@H]3[C@@H](O)C[C@@]21C`, the growth is 13.2% (inactive).

As for `O=C1OC(c2ccc(-c3ccccc3)cc2)=C/C1=C/c1c(Cl)cccc1Cl`, the growth was 59% (inactive).

For `COc1ccc(-c2nc(-c3ccccc3OCc3ccccc3OC)nc(C)c2C(C)=O)cc1`, the growth is 71.2% (inactive).

For the compound `COc1ccc(C2CC(c3cccc(Nc4ccnc5cc(Cl)ccc45)c3)=NN2c2ccccc2)cc1` (stereo unspecified), the growth was 57.8% (inactive).

Consider `Cc1cc(C)c2c(NC(=O)Nc3ccc(Cl)c(Cl)c3)n[nH]c2n1`, for which the growth is 117% (inactive).

`COc1ccc(/C(=C\c2ccc3c(c2)OCO3)C(=O)Nc2nc3ccc(F)cc3s2)cc1OC`: the growth was 93.6% (inactive).

Turning to `Cc1[nH]n(C(=O)c2ccncc2)c(=O)c1N=Nc1ccc(O)c(C(=O)O)c1`, the growth was 62.7% (inactive).

In the case of `Cc1cc(NC(=O)C2c3ccccc3C(=O)N(CC(C)C)C2c2cccs2)no1` (stereo unspecified), the growth was -0.868% (active).

Turning to `CC(C)N=C1CCCC1C(=S)SSC(=S)C1CCCC1=NC(C)C` (stereo unspecified), the growth was 103% (inactive).

On to `COCCCNCC(=O)Nc1c(C)cccc1C`, for which the growth is 103% (inactive).

As for `Clc1ccc(Nc2ncnc3c2sc2ncccc23)cc1`, the growth was 50.4% (inactive).

As to `CNC(=O)c1cc(Oc2ccc(NC(=O)c3nc(S(C)(=O)=O)sc3-c3ccc(F)cc3)cc2)ccn1`, the growth is 138% (inactive).

Take `O=C(/C=C/c1ccccc1)C(Br)C(Br)c1ccccc1` (stereo unspecified): the growth was -18.9% (active).

With `C#CC[C@@H]1C[C@]2(C)[C@H]3CC[C@@H]4[C@H]5C(C(=C)C)CC[C@]5(C(=O)NCCN(CCN)CCN)CC[C@@]4(C)[C@]3(C)CC[C@H]2C(C)(C)[C@H]1OC(C)=O` (stereo partly specified), the growth is 66.3% (inactive).

For `[Ag].[Ag].[NH-]S(=O)(=O)c1ccc(N=Nc2cc(N=Nc3ccc(S([NH-])(=O)=O)cc3)c3c(NC(=O)C(Cl)Cl)cccc3c2OC(=O)C(Cl)Cl)cc1.[c-]1nccs1.[c-]1nccs1`, the growth is 60.7% (inactive).

Turning to `Oc1ccc(-c2cnc(-c3ccccc3)[nH]2)c(O)c1`, the growth is 58.7% (inactive).
